# Measurements from the supplement of paper PMC3414501.
# Counter-ions that a name gives are not always drawn.
# System: S. cerevisiae BY4741 (wild-type), vegetative growth in YPD
# Assay: growth sensitivity score (doubling time z-score vs DMSO controls); higher = slower growth, strongly negative scores also mark growth inhibition (complete suppression), active = hit call of the paper; in the data active = 2 or more and inactive = the rest
# Procedure, shortened: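 Yeast (Saccharomyces cerevisiae BY4741 and AD1-9) was grown in rich medium in microtiter plates from a starting OD600 of 0.065, with optical density read every 15 min over 24 hours. The growth sensitivity score was the difference between compound and solvent-only means, divided by the solvent-only standard deviation. Every experiment had eight solvent-only wells.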
row,Structure (SMILES),growth sensitivity score
1,"COCCOC(=O)C1=C(C)NC(C)=C(C(=O)OC(C)C)C1c1cccc([N+](=O)[O-])c1 (stereo unspecified) [Nimodipine] (stock concentration (mM, diluted 1:100): 10)",0.46 (inactive)
2,"COc1ccc(-c2cc(=O)c3c(OC)c(OC)c(OC)c(OC)c3o2)cc1OC [Nobiletin] (stock concentration (mM, diluted 1:100): 10)",4.43 (active)
3,"CC(=O)[C@H]1CC[C@H]2[C@@H]3CCC4=CC(=O)CC[C@]4(C)[C@H]3CC[C@]12C [Progesterone] (stock concentration (mM, diluted 1:100): 10)",4.04 (active)
4,"O=C(O[C@@H]1C[C@@H]2C[C@H]3C[C@H](C1)N2CC3=O)c1c[nH]c2ccccc12 [Dolasetron mesylate] (stock concentration (mM, diluted 1:100): 10.4)",0.44 (inactive)
5,"COC(=O)C1=C(C)NC(C)=C(C(=O)OC(C)C)C1c1cccc2nonc12 (stereo unspecified) [Isradipine] (stock concentration (mM, diluted 1:100): 9.9)",0.93 (inactive)
6,"COc1ccccc1N1CCN(CCCNc2cc(=O)n(C)c(=O)n2C)CC1 [Urapidil hydrochloride] (stock concentration (mM, diluted 1:100): 10)",0.85 (inactive)
7,"CC(C)[C@H](N)C(=O)OCCOCn1cnc2c(=O)nc(N)[nH]c21 [Valaciclovir hydrochloride] (stock concentration (mM, diluted 1:100): 9)",0.36 (inactive)
8,"CC1=Nc2ccc(Cl)cc2S(=O)(=O)N1 [Diazoxide] (stock concentration (mM, diluted 1:100): 10)",-0.72 (inactive)
9,"CC[C@H]1OC(=O)[C@H](C)C(=O)[C@H](C)[C@@H](O[C@@H]2O[C@H](C)C[C@H](N(C)C)[C@H]2O)[C@](C)(OC)C[C@@H](C)C(=O)[C@H](C)[C@H]2N(CCCCn3cnc(-c4cccnc4)c3)C(=O)O[C@]12C [Telithromycin] (stock concentration (mM, diluted 1:100): 10)",0.09 (inactive)
10,"CCCCC(=O)N(Cc1ccc(-c2ccccc2-c2nnn[nH]2)cc1)[C@H](C(=O)O)C(C)C [Valsartan] (stock concentration (mM, diluted 1:100): 10)",-1.05 (inactive)
11,"C[C@@H]1C[C@H]2[C@@H]3C[C@H](F)C4=CC(=O)C(Cl)=C[C@]4(C)[C@@]3(F)[C@@H](O)C[C@]2(C)[C@@]1(O)C(=O)CO [Halometasone monohydrate] (stock concentration (mM, diluted 1:100): 10)",-0.26 (inactive)
12,"COc1ccccc1OCCNCC(O)COc1cccc2[nH]c3ccccc3c12 (stereo unspecified) [Carvedilol] (stock concentration (mM, diluted 1:100): 10)",0.43 (inactive)
13,"CCC1=C[C@H]2CN(C1)Cc1c([nH]c3ccccc13)[C@@](C(=O)OC)(c1cc3c(cc1OC)N(C)[C@H]1[C@@](O)(C(=O)OC)[C@H](OC(C)=O)[C@]4(CC)C=CCN5CC[C@]31[C@@H]54)C2 [Vinorelbine bitatrate] (stock concentration (mM, diluted 1:100): 7.2)",-1.83 (inactive)
14,"COc1cc2nc(N3CCN(C(=O)C4CCCO4)CC3)nc(N)c2cc1OC (stereo unspecified) [Terazosin] (stock concentration (mM, diluted 1:100): 9.5)",-0.03 (inactive)
15,"C[C@H]1O[C@H](O[C@H]2[C@H](O)[C@@H](O)[C@@H](O[C@H]3[C@H](O)[C@@H](O)C(O)O[C@@H]3CO)O[C@@H]2CO)[C@H](O)[C@@H](O)[C@@H]1N[C@H]1C=C(CO)[C@@H](O)[C@H](O)[C@H]1O (stereo partly specified) [Acarbose] (stock concentration (mM, diluted 1:100): 10)",-1.13 (inactive)
16,"CN1C(=O)CC[C@H]1c1cccnc1 [Cotinine] (stock concentration (mM, diluted 1:100): 10)",0.49 (inactive)
